High-throughput results (PubChem)
Most compounds without a hit are left out; they make up all but 31% or so of the library.
PLAP activator: PLAP enzyme activators, biochemical, luminescence, HTS. Alkaline phosphatase, placental type (Homo sapiens), P05187. activation fold at 20 µM. 96,000 compounds, 1.2% hits. purified PLAP enzyme, luminescent substrate read-out; active compounds read high. AID 696, 2007; in the data active = activation fold above about 2
CYP2C19 inh: blockers of cytochrome P450 2C19 activity – biochemical, luminescence, ADME assay, primary screen; CYP2C19 Supersomes, luciferin-H EGE luminescence, 30 min; inhibition, % at 5 µM; AID 778, 2007; 96,000 compounds, 21% hits; P33261;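 active = CYP2C19 inhibition above a set limit at 5 µM in the primary screen, cut at about 50% in these data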
CYP2C9 act: human CYP2C9 activators, primary screen, biochemical, luminescence | 96,000 compounds, 1.4% hits | Cytochrome P450 2C9 (Homo sapiens), P11712 | AID 1024, 2008 | recombinant CYP2C9, luciferin-H conversion; active compounds read high; factor 1 = untreated enzyme, 0 = blocked | activation factor at 5 µM;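 active = activation factor of 2 or more for CYP2C9 at a 5 µM dose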
CYP2C19 act: human CYP2C19 activators, primary screen, biochemical, luminescence; Cytochrome P450 2C19 (Homo sapiens), P33261; recombinant CYP2C19, luciferin-H EGE luminescence; active compounds read high; 0 = fully inhibited enzyme, 1 = untreated enzyme; activation factor at 5 µM; 96,000 tested, under 10 active; AID 1025, 2008;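 active = activation factor of at least 2 at 5 µM in the primary screen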
CYP2C9 inh: blockers of cytochrome P450 2C9 activity – biochemical, luminescence, ADME assay, primary screen. P11712. CYP2C9 Supersomes, luciferin-H conversion. inhibition, % at 5 µM. 96,000 compounds, 20% hits. AID 777, 2007;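 active = blocking of liver enzyme CYP2C9 beyond about 50% at 5 µM, limit read from the data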
Large screens that a line does not name were inactive; ! = not confirmed by another sample.

COc1ccc(C2(CNC(=O)/C=C\c3ccco3)CCCC2)cc1OC	none
O=C(COC(=O)c1cc(=O)[nH]c2ccccc12)NC(=O)NC1CCCCC1	CYP2C9 inh 52.6
CN(C)c1ccc(Nc2nc(-c3cccnc3)cs2)cc1	CYP2C19 inh 81
COc1ccc(-c2ccc(C#N)c(OC(=O)c3c(Cl)cccc3Cl)n2)cc1	none
Cn1c(=O)n(C)c2cc(C(=O)c3ccccc3)ccc21	none
Cc1oc(C)c2c(=O)ccc3c(c12)OC(N)=C(C#N)C3c1ccccc1 (configuration not stated)	none
C=CCSC1=C(C#N)C(c2ccccc2OCC)CC(=O)N1 (configuration not stated)	CYP2C19 inh 93, CYP2C9 inh 71
O=C(Nc1nc2ccccc2n1CCN1CCCCC1)C1CCCCC1	none
O=C(NCC1(N2CCOCC2)CCCCC1)c1ccc(Cl)c(S(=O)(=O)NCc2ccco2)c1	CYP2C19 inh 53, CYP2C9 inh 71
CCC(Sc1nc2ccccc2c(=O)[nH]1)C(=O)O (configuration not stated)	none
Cc1ccc(-c2csc3nc(C)n(-n4cccc4)c(=O)c23)o1	none
COC(=O)c1ccccc1NC(=O)CSc1nc2ccccc2c(=O)[nH]1	CYP2C9 inh 59
COc1ccc(NC(=O)C2CCCN(S(=O)(=O)c3cccc4nonc34)C2)cc1 (configuration not stated)	none
COc1cccc(NC(=O)CSc2nc3ccccc3c(=O)n2CCCC(=O)N2CCCC2)c1	CYP2C19 inh 72, CYP2C9 inh 88
Cc1ccc(NC2CC(=O)N(CCc3ccccc3)C2=O)cc1 (configuration not stated)	CYP2C19 inh 63.8
CCN(CC)CCn1c(O)c(N=O)c2ccccc21	none
O=C(CSc1ccc2ccccc2c1)Nn1cnnc1	CYP2C19 inh 88.4, CYP2C9 inh 90.5
O=C(/C=C/c1ccc(Cl)cc1Cl)n1cccn1	none
O=C(NC1CCCCCC1)C1CCN(S(=O)(=O)c2cccc3cccnc23)CC1	CYP2C9 act 3.9
CCOC(=O)c1c(N)c(C#N)c2n1CCCCC2	CYP2C19 inh 94.8
CCCCCn1c(SCC(=O)OC)nc2c1c(=O)[nH]c(=O)n2C	none
O=C(CN(CCO)c1ccccc1)NC12CC3CC(CC(C3)C1)C2	none
Cc1ccn2cc(CNC(=O)c3ccc(Br)o3)nc2c1	none
CC(=O)c1c(C)[nH]c(C(=O)CSc2nnc(-c3ccccc3)n2Cc2ccc3c(c2)OCO3)c1C	CYP2C19 inh 70.3
COc1ccc(CC(=O)c2cc(OC)c(OC)cc2CC(=O)O)cc1OC	none
Cc1sc(-c2ccncc2)nc1OC(=O)c1ccc(Cl)cc1	CYP2C19 inh 90, CYP2C9 inh 88
O=C(OCCN1C(=O)CCC1=O)c1ccc(S(=O)(=O)N2CCCCC2)cc1	none
Cc1nn(C)c(N)c1C(O)(c1nccn1C)C(F)(F)F (configuration not stated)	none
O=[N+]([O-])c1cc(C(F)(F)F)ccc1NCCc1c[nH]c2ccc(O)cc12	CYP2C9 inh 75
O=C(NNC(=O)C1CCCCC1)C(=O)NC1CCCCC1	none
COc1ccc(-c2ccc(C#N)c(SCC(=O)OCc3ccccc3)n2)cc1OC	CYP2C9 inh 92
O=S(=O)(Nc1nc2ccccc2nc1NCCO)c1cccc(Cl)c1	CYP2C9 inh 99
